Test results from PubChem BioAssay AID2061317 (National Center for Advancing Translational Sciences (NCATS), 2025).
Records with an inconclusive call do not appear. Activity calls are given as the source filed them. The call rests on the fitted dose curve; in most records, active means well fitted inhibition curve with a large enough effect; inconclusive means small, poorly fitted or top-dose-only effect; inactive means flat fitted curve, though single readings scatter.

Assay: Identification of antibody-drug conjugate (ADC) payloads which are substrates of ATP-binding cassette drug efflux transporters: ABCB1-HEK293-MDR-19 cell line with tariquidar
Settings: HEK293 ABCB1 (MDR-19) + tariquidar, CellTiter-Glo viability, 48 h
Excerpt: Antibody-drug conjugates (ADCs) feature an antibody recognizing a specific protein joined to a potent toxic payload. Numerous antibody-drug conjugates have received FDA approval; however, clinical resistance arises. Resistance mechanisms include decreased expression or mutation of the antibody target, impaired payload release, or increased expression of ATP-binding cassette (ABC) efflux transporters associated with multidrug resistance. We therefore sought to characterize the interaction of ABC multidrug transporters with ADC payloads. We performed a high-throughput screen with 27 common ADC payloads using cells lines expressing ABC transporters P-glycoprotein (P-gp, encoded by ABCB1) or ABCG2 (encoded by ABCG2). Confirmatory assays were also performed using cells transfected to express P-gp, ABCG2, or MRP1 (encoded by ABCC1). Several commonly used ADC payloads were substrates of P-gp, including calicheamicin gamma1, monomethyl auristatin E, DM1, and DM4. All the pyrrolobenzodiazepines tested - SJG136, SGD-1882, SG2057, and SG3199 - were substrates of P-gp, ABCG2, and MRP1. […] These findings highlight the risk of transporter-mediated resistance with certain ADC payloads and underscore the importance of selecting payloads that evade ABC transporter recognition in future ADC development.
HEK-293 cells were transfected with empty vector (pcDNA) or vector containing the human ABCB1 (MDR-19), ABCG2 (R-5), or ABCC1 gene (MRP1) and were maintained in EMEM with 2 mg/mL G418 added to maintain transporter expression. The HeLa derivative KB-3-1 and the P-gp overexpressing KB-8-5-11 subline were maintained in DMEM; KB-8-5-11 additionally received 100 ng/mL colchicine. H460 parental cells were obtained from the Division of Cancer Treatment and Diagnosis Tumor Repository, National Cancer Institute at Frederick, MD and were cultured in RPMI. The ABCG2 expressing subline H460 MX20 was generated by selecting H460 cells in 20 nM mitoxantrone. Media in all cases was supplemented with 10% FBS and 1% penicillin-streptomycin. We explored 27 common ADC payloads, in two orthogonal, paired cell line sets-a drug selected and transfected set for each transporter--to identify substrates of the ABC transporters P-gp and ABCG2. Compounds were sourced from Levena Biopharma (San Diego, CA), Selleck Chem (Houston, TX), ChemieTek (Indianapolis, IN), or Microsource Discovery Systems (Gaylordsville, CT). Screening was performed as previously described. Briefly, cells were plated at a density of 500 cells/well in 1536 well plates with compounds added using a 1536-head pin tool (Kalypsys, San Diego CA). Cells were incubated with cytotoxic drugs and processed with CellTiter Glo reagent (Promega, Madison, WI) to determine viability after 48 hours. P-gp substrates were identified by comparing compound activity between paired sets of low-expressing (sensitive) and over-expressing (resistant) cell lines.

Row | SMILES | Potency
1 | CC[C@@]1(O)C(=O)OCc2c1cc1n(c2=O)Cc2cc3ccccc3nc2-1 | 13.3 nM (active)
2 | CC[C@H](C)[C@H](NC(=O)[C@H]1CCCCN1C)C(=O)N(C)[C@H](C[C@@H](OC(C)=O)c1nc(C(=O)N[C@@H](Cc2ccccc2)C[C@H](C)C(=O)O)cs1)C(C)C | 3.3 nM (active)
3 | COc1cc2cc(c1Cl)N(C)C(=O)C[C@H](OC(=O)[C@H](C)N(C)C(=O)CCC(C)(C)S)[C@]1(C)OC1[C@H](C)C1C[C@@](O)(NC(=O)O1)[C@H](OC)/C=C/C=C(\C)C2 (some centres not stated) | 1.2 nM (active)
4 | COc1cc2cc(C(=O)N3C[C@@H](CCl)c4c3cc(O)c3ccccc43)[nH]c2c(OC)c1OC | 1.7 nM (active)
5 | COc1cccc2c1C(=O)c1c(O)c3c(c(O)c1C2=O)C[C@@](O)(C(=O)CO)CC3OC1CC(N2CCOC(OC)C2)C(O)C(C)O1 (some centres not stated) | 1.3 nM (active)
6 | CC[C@H](C)[C@@H]([C@@H](CC(=O)N1CCC[C@H]1[C@H](OC)[C@@H](C)C(=O)N[C@H](C)[C@@H](O)c1ccccc1)OC)N(C)C(=O)[C@@H](NC(=O)[C@H](C(C)C)N(C)C)C(C)C | 1.3 nM (active)
7 | COc1cc2cc(c1Cl)N(C)C(=O)C[C@H](OC(=O)C(C)C)[C@]1(C)O[C@H]1[C@H](C)[C@@H]1C[C@@](O)(NC(=O)O1)[C@H](OC)C=CC=C(C)C2 | 0.3 nM (active)
